Test results reported in PubChem BioAssay (EPA / NIEHS).
Results filed as inconclusive are left out. The source holds several records for some structures; these can differ, active in one and inactive in another. Activity calls are given as the source filed them. How the source made its calls: active means hit-call score of the fitted dose curve at least 0.9, where 1 is the maximum; inconclusive means response in the unintended direction; inactive means score below 0.9.

Assay: Tanguay_ZF_120hpf_SNOU_legacy: (Legacy) Oregon State University Tanguay Lab 120 Hour Post-fertilization zebrafish Assay for Snout Malformation (AID 2283637)
Protocol: Tanguay_ZF_120hpf_legacy is a whole embryo, multiplexed endpoint assay using zebrafish larvae exposed for 120 hours post fertilization on a 96-well plate.Tanguay_ZF_120hpf_SNOU_legacy is one of one assay component(s) measured or calculated from the Tanguay_ZF_120hpf_legacy assay. It is designed to make measurements of zebrafish development as detected with brightfield microscopy of developing zebrafish embryos.Data from the assay component Tanguay_ZF_120hpf_SNOU_legacy was analyzed into 1 assay endpoints. This assay endpoint, Tanguay_ZF_120hpf_SNOU_legacy, was analyzed in the positive analysis fitting direction relative to DMSO as the negative control and baseline of activity. Using a type of morphology reporter, gain-of-signal activity can be used to understand changes in developmentals as they relate to the whole embryo. To generalize the intended target to other relatable targets, this assay endpoint is annotated to the zebrafish development intended target family, where the subfamily is embryonic snout morphogenesis.
Zebrafish husbandry: Tropical 5D wild-type adult zebrafish were housed in at an approximate density of 1000 per 100 gallon tank at the Sinnhuber Aquatic Research Laboratory, Oregon State University, Corvallis, OR. Each tank was kept at standard laboratory conditions of 28C on a 14-h light/10-h dark photoperiod in fish water consisting of reverse osmosis water supplemented with a commercially available salt (Instant Ocean). Spawning funnels were placed into the tanks the night prior, and embryos were collected and staged. To increase bioavailability, the chorion was enzymatically removed using pronase (63.6mg/ml, >/= 3.5U/mg, Sigma-Aldrich: P5147) at 4 hours post fertilization (hpf) using a custom automated dechorionator.Chemical exposures: Six hpf dechorionated embryos were placed 1 embryo per well in a 96-well plate prefilled with 90 ul of EM using automated embryo placement systems (AEPS). Ten microliters of each row of dilution plate 2 was added to 2 exposure plates. The final DMSO concentration used was 0.64% (vol/vol). Thirty-two embryos were also exposed to 5uM trimethyltin chloride (positive control). Plates were sealed to prevent evaporation and foil covered to reduce light exposure and kept in a 28C incubator. Embryos were statically exposed until 120 hpf. At 24 hpf, embryos were assessed for photomotor response using a custom photomotor response analysis tool (PRAT) and for developmental toxicity endpoints (MO24: mortality at 24 hpf, DP: developmental progression, SM: spontaneous movement, and NC: notochord distortion). At 120 hpf, locomotor activity was measured using Viewpoint Zebralab and assessed for 18 endpoints. Zebrafish acquisition and analysis program (ZAAP), a custom program designed to inventory, acquire, and manage zebrafish data, was used to collect developmental endpoints as either present or absent (i.e., binary responses were recorded). If mortality occurred for an embryo (at either 24 or 120 hpf), the non-mortality endpoints were not measured.
With `CC(C)(OO)c1ccccc1` the outcome was “inactive”.
With `CN(C)N=O` the outcome was “inactive”.
For `C=CC(=O)OCCCCCC(C)C`, the outcome was “inactive”.
In the case of `O=C(O)C(Cl)(Cl)Cl`, the outcome is reported as “inactive”.
For `C[C@]12CCC(=O)C[C@@H]1CC[C@@H]1[C@@H]2CC[C@]2(C)[C@@H](O)CC[C@@H]12`, the outcome was “inactive”.
In the case of `COc1cc(-c2ccc(N)c(OC)c2)ccc1N`, the outcome is reported as “inactive” and the AC50 is reported as 12 µM (active).
For `CCC(=O)C(CC(C)N(C)C)(c1ccccc1)c1ccccc1` (stereo not drawn), the AC50 was 29.1 µM (active).
With `CCOP(=S)(OCC)Oc1nc(Cl)c(Cl)cc1Cl` the outcome was “inactive”.
In the case of `CC(=O)[O][Hg][c]1ccccc1`, the outcome is reported as “inactive”.
With `CC(C)(c1ccccc1)c1ccc(O)c(C(C)(C)c2ccccc2)c1` the outcome was “inactive”.
For `CCN1CCC2(CC1)COc1cc3c(cc12)N(C(=O)c1ccc(-c2ccc(-c4nnc(C)o4)cc2C)cc1)CC3`, the outcome was “inactive”.
For `NC(=O)O`, the outcome was “inactive”.
In the case of `ClC1(Cl)C2(Cl)C3(Cl)C4(Cl)C(Cl)(Cl)C5(Cl)C3(Cl)C1(Cl)C5(Cl)C24Cl` (stereo not drawn), the outcome is reported as “inactive”.
In the case of `CCCCCCCCc1ccc(O)cc1`, the outcome is reported as “inactive”.
In the case of `O=C(O)C(F)(F)C(F)(F)C(F)(F)C(F)(F)C(F)(F)C(F)(F)C(F)(F)C(F)(F)C(F)(F)C(F)(F)F`, the outcome is reported as “inactive”.
For `CC12CC1(C)C(=O)N(c1cc(Cl)cc(Cl)c1)C2=O` (stereo not drawn), the outcome was “inactive”.
In the case of `Cc1ccccc1N`, the outcome is reported as “inactive”.
For `CC(C)(C)c1cc(O)ccc1O`, the outcome was “inactive”.
With `O=C(Nc1ccc2[nH]ccc2c1)c1cc2cc(F)ccc2n1Cc1cccc(F)c1` the outcome was “inactive”.
With `CCOP(=S)(OCC)SCSP(=S)(OCC)OCC` the outcome was “inactive”.
With `CCC(C)(C)c1ccc(O)c(C(C)(C)CC)c1` the outcome was “inactive”.
For `ClCC(Cl)CCl`, the outcome was “inactive”.
For `O=[N+]([O-])c1ccc(O)c([N+](=O)[O-])c1`, the outcome was “inactive”.
In the case of `Oc1cccc2cccnc12`, the outcome is reported as “inactive”.
In the case of `C=C(C)C(=O)[O][Sn]([CH2]CCC)([CH2]CCC)[CH2]CCC`, the outcome is reported as “inactive”.
In the case of `O=C1C2(Cl)C3(Cl)C4(Cl)C(Cl)(Cl)C5(Cl)C3(Cl)C1(Cl)C5(Cl)C24Cl` (stereo not drawn), the AC50 is reported as 9.66 µM (active).
In the case of `O=c1[nH]c(=O)[nH]c(=O)[nH]1`, the outcome is reported as “inactive”.
